# The full list was thinned out, with the strongest signals kept by preference.
# Key:
# Test in all cases: glycan array binding signal (z-score within array); higher = stronger binding
# Details in all cases: glycan notation: IUPAC condensed, linker removed
# [1] = target: Fuc(a1-2)Gal(b1-3)GlcNAc(b1-3)[Gal(b1-4)[Fuc(a1-3)]GlcNAc(b1-6)]Gal(b1-4)Glc
# Outline: (§1)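 Glycan array binding is given as a within-array Z-score, which can be read as non-binding when negative. The arrays, 3228 of them, came from the Consortium for Functional Glycomics database and were retained only where the protein sequence was available. Z-scores were averaged across arrays of the same protein sequence at different concentrations or buffers and across linkers.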
# [2] = target: Fuc(a1-2)Gal(b1-3)[Fuc(a1-4)]GlcNAc(b1-2)Man(a1-3)[Fuc(a1-2)Gal(b1-3)[Fuc(a1-4)]GlcNAc(b1-2)Man(a1-6)]Man(b1-4)GlcNAc(b1-4)GlcNAc
# Outline: as §1
# [3] = target: Fuc(a1-2)Gal(b1-4)[Fuc(a1-3)]GlcNAc
# Outline: as §1
# Fuc(a1-2)GlcNAc = target: Fuc(a1-2)GlcNAc
# Outline: as §1
# [4] = target: Fuc(a1-2)[Gal(a1-3)]Gal(b1-3)GalNAc
# Outline: as §1
# [5] = target: Fuc(a1-2)[GalNAc(a1-3)]Gal(b1-4)GlcNAc(b1-2)Man(a1-3)[Fuc(a1-2)[GalNAc(a1-3)]Gal(b1-4)GlcNAc(b1-2)Man(a1-6)]Man(b1-4)GlcNAc(b1-4)GlcNAc
# Outline: as §1
# [6] = target: Fuc(a1-2)[GalNAc(a1-3)]Gal(b1-4)GlcNAc(b1-3)Gal(b1-4)GlcNAc
# Outline: as §1
# [7] = target: Fuc(a1-2)[GalNAc(a1-3)]Gal(b1-4)GlcNAc(b1-3)Gal(b1-4)GlcNAc(b1-3)Gal(b1-4)GlcNAc
# Outline: as §1
# [8] = target: Fuc(a1-2)[GalNAc(a1-3)]Gal(b1-4)[Fuc(a1-3)]GlcNAc(b1-3)GalNAc
# Outline: as §1
# [9] = target: Fuc(a1-2)[GalNAc(a1-4)]Gal(b1-4)GlcNAc
# Outline: as §1
# [10] = target: Fuc(a1-3)[Gal(b1-4)]Glc6S
# Outline: as §1
# [11] = target: Fuc(a1-3)[Gal(b1-4)]GlcNAc(b1-2)Man(a1-3)[Fuc(a1-3)[Gal(b1-4)]GlcNAc(b1-2)Man(a1-6)]Man(b1-4)GlcNAc(b1-4)GlcNAc
# Outline: as §1
# [12] = target: Fuc(a1-3)[Gal(b1-4)]GlcNAc(b1-3)Gal(b1-4)[Fuc(a1-3)]GlcNAc
# Outline: as §1
# [13] = target: Fuc(a1-3)[Gal(b1-4)]GlcNAc(b1-4)Gal(b1-4)[Fuc(a1-3)]GlcNAc(b1-4)Gal(b1-4)[Fuc(a1-3)]GlcNAc
# Outline: as §1
# [14] = target: Fuc(a1-3)[Neu5Ac(a2-3)]Gal(b1-4)GlcNAc(b1-3)GalNAc
# Outline: as §1
# Gal(a1-3)Gal(b1-3)GlcNAc = target: Gal(a1-3)Gal(b1-3)GlcNAc
# Outline: as §1
# [15] = target: Gal(a1-3)Gal(b1-4)GlcNAc(b1-6)GalNAc
# Outline: as §1
# Gal(a1-4)Gal(b1-4)GlcNAc = target: Gal(a1-4)Gal(b1-4)GlcNAc
# Outline: as §1
# Gal(b1-2)Gal = target: Gal(b1-2)Gal
# Outline: as §1
# Gal(b1-3)GalNAc(b1-3)Gal = target: Gal(b1-3)GalNAc(b1-3)Gal
# Outline: as §1
# [16] = target: Gal(b1-3)GalNAc(b1-4)[Neu5Ac(a2-3)]Gal(b1-4)Glc
# Outline: as §1
# Gal(b1-3)GlcNAc(b1-2)Man = target: Gal(b1-3)GlcNAc(b1-2)Man
# Outline: as §1
# [17] = target: Gal(b1-3)GlcNAc(b1-3)Gal(b1-4)GlcNAc(b1-3)Gal(b1-4)GlcNAc(b1-2)[Gal(b1-3)GlcNAc(b1-3)Gal(b1-4)GlcNAc(b1-3)Gal(b1-4)GlcNAc(b1-6)]Man(a1-6)[Gal(b1-3)GlcNAc(b1-3)Gal(b1-4)GlcNAc(b1-3)Gal(b1-4)GlcNAc(b1-2)Man(a1-3)]Man(b1-4)GlcNAc(b1-4)[Fuc(a1-6)]GlcNAc
# Outline: as §1
# [18] = target: Gal(b1-3)GlcNAc(b1-3)Gal(b1-4)GlcNAc(b1-6)[Gal(b1-3)GlcNAc(b1-3)]Gal(b1-4)Glc
# Outline: as §1
# [19] = target: Gal(b1-3)GlcNAc(b1-6)[Gal(b1-3)]GalNAc
# Outline: as §1
# [20] = target: Gal(b1-3)[Fuc(a1-4)]GlcNAc(b1-2)Man(a1-3)[Gal(b1-3)[Fuc(a1-4)]GlcNAc(b1-2)Man(a1-6)]Man(b1-4)GlcNAc(b1-4)GlcNAc
# Outline: as §1
# [21] = target: Gal(b1-4)GlcNAc(b1-2)Man(a1-3)[GlcNAc(b1-4)][Gal(b1-4)GlcNAc(b1-2)Man(a1-6)]Man(b1-4)GlcNAc(b1-4)GlcNAc
# Outline: as §1
# [22] = target: Gal(b1-4)GlcNAc(b1-3)Gal(b1-4)GlcNAc(b1-3)Gal(b1-4)GlcNAc(b1-2)[Gal(b1-4)GlcNAc(b1-3)Gal(b1-4)GlcNAc(b1-3)Gal(b1-4)GlcNAc(b1-6)]Man(a1-6)[Gal(b1-4)GlcNAc(b1-3)Gal(b1-4)GlcNAc(b1-3)Gal(b1-4)GlcNAc(b1-2)Man(a1-3)]Man(b1-4)GlcNAc(b1-4)[Fuc(a1-6)]GlcNAc
# Outline: as §1
# [23] = target: Gal(b1-4)GlcNAc(b1-3)Gal(b1-4)GlcNAc(b1-3)Gal(b1-4)GlcNAc(b1-3)Gal(b1-4)GlcNAc(b1-3)Gal(b1-4)GlcNAc(b1-2)Man(a1-3)[Gal(b1-4)GlcNAc(b1-3)Gal(b1-4)GlcNAc(b1-3)Gal(b1-4)GlcNAc(b1-3)Gal(b1-4)GlcNAc(b1-3)Gal(b1-4)GlcNAc(b1-2)Man(a1-6)]Man(b1-4)GlcNAc(b1-4)[Fuc(a1-6)]GlcNAc
# Outline: as §1
binder,measurement,setting,value
"HPA (Helix pomatia), Q2F1K8 (protein) MQAFYSGLLLLCVVAFAAAQRVQSGKIDCGNDAGWAKVPSDDPGRDNTRELAKNITFASPYCRPPVVLLSITQLDVEQSQNLRVIARLYSVSPTGFKASCYTWHNTKVYSMSISWISIENY",glycan array binding signal (z-score),[1],-0.454
same,glycan array binding signal (z-score),[2],4.62
same,glycan array binding signal (z-score),[3],-0.109
same,glycan array binding signal (z-score),Fuc(a1-2)GlcNAc,-0.295
same,glycan array binding signal (z-score),[4],-0.303
same,glycan array binding signal (z-score),[5],3.07
same,glycan array binding signal (z-score),[6],2.66
same,glycan array binding signal (z-score),[7],3.15
same,glycan array binding signal (z-score),[8],0.306
same,glycan array binding signal (z-score),[9],2.81
same,glycan array binding signal (z-score),[10],0.244
same,glycan array binding signal (z-score),[11],-0.126
same,glycan array binding signal (z-score),[12],-0.242
same,glycan array binding signal (z-score),[13],-0.09
same,glycan array binding signal (z-score),[14],4.26
same,glycan array binding signal (z-score),Gal(a1-3)Gal(b1-3)GlcNAc,-0.213
same,glycan array binding signal (z-score),[15],-0.173
same,glycan array binding signal (z-score),Gal(a1-4)Gal(b1-4)GlcNAc,-0.114
same,glycan array binding signal (z-score),Gal(b1-2)Gal,-0.074
same,glycan array binding signal (z-score),Gal(b1-3)GalNAc(b1-3)Gal,-0.375
same,glycan array binding signal (z-score),[16],-0.291
same,glycan array binding signal (z-score),Gal(b1-3)GlcNAc(b1-2)Man,-0.119
same,glycan array binding signal (z-score),[17],0.092
same,glycan array binding signal (z-score),[18],-0.34
same,glycan array binding signal (z-score),[19],-0.205
same,glycan array binding signal (z-score),[20],2.87
same,glycan array binding signal (z-score),[21],-0.311
same,glycan array binding signal (z-score),[22],0.257
same,glycan array binding signal (z-score),[23],0.027
